Source: PubChem BioAssay (several laboratories)
PLK1 kinase inh – PLK1 (human) kinase inhibition; P53350; recombinant PLK1 kinase, TR-FRET peptide phosphorylation; inhibition, % at 10 µM; 0.53% of 97,000 active; AID 619;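 active = inhibition of 50% or more in the single-concentration screen; inactive = inhibition below 50%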
PTPN22 act – activators of human LYP (PTPN22) phosphatase. recombinant LYP, DiFMUP fluorescence; 0 = plate median, 100 = signal doubled. activation, % at 2 µM. 0.11% of 96,000 active. AID 697;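 active = activation at 2 µM above a set limit, the mean plus 5 SD, cut at about 37% in these data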
Plk1 PBD FP – blocks phosphopeptide binding to human Plk1 polo box domain; P53350; Plk1 PBD phosphopeptide binding, fluorescence polarization; inhibition, %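 (tested at about 20 µM)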; 0.13% of 97,000 active; AID 693; in the data active = inhibition above about 34%, passing the limit was not always enough
PTK2B oligo ant – blocks oligomerization of human Pyk2 in cells; 0.83% of 99,000 active; Q14289; AID 1347419; Q293 cells, Pyk2 FERM NanoBiT luminescence; hits give low values; z-score (the deposit names both 25 µM and 10 µM);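 active = Z-score of -3 or lower, scaled per plate to the spread of control and sample wells; inactive = z-score above -3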;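 note: negative z-score means lost luminescence so less FERM oligomerization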
PTPN22 inh 2 – blocks human PTPN22 phosphatase activity; 0.21% of 96,000 active; recombinant LYP catalytic domain, DiFMUP fluorescence; Q9Y2R2; inhibition, % at 2 µM;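 active = inhibition at 2 µM at or above a set limit, the screen mean plus 3 SD, cut at about 24% in these data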
Each line names hits and unclear results; the compound was inactive in the other large screens. This is a sample that favours compounds with a hit; in the whole collection about 1.7% have one here.

CC(C)(C)C(=O)NC1(C(F)(F)F)C(=O)Nc2c1c(=O)[nH]c(=O)n2Cc1ccco1 (stereo not given)	none (no result: PLK1 kinase inh, PTPN22 act, Plk1 PBD FP, PTPN22 inh 2)
O=C(NC1CC2CCCC(C1)N2CC(=O)N1CCCc2ccccc21)C1CCCCC1 (stereo not given)	none
Cc1nnc(N(Cc2ccco2)C(=O)c2ccc(C#N)cc2)s1	PTPN22 inh 2 26.9
CCCc1c(C)c2c(C)[nH]nc2oc1=O	PLK1 kinase inh 58.1
COc1ccc(NC(=O)c2c(OC)cccc2OC)c(OC)c1	PTK2B oligo ant -4.38
Cc1cccc(NC(=O)CSc2ncnc3nc[nH]c23)c1C	none
CCOC(=O)N1CCC(Nc2c(NCCCOC)c(=O)c2=O)CC1	none
COc1ccc(Cn2nnnc2C(c2ccccc2)N2CCN(C3CCCC3)CC2)cc1 (stereo not given)	none (no result: PLK1 kinase inh, PTPN22 act, Plk1 PBD FP, PTPN22 inh 2)
COc1ccccc1-c1cc(C(F)(F)F)n2ncc(S(=O)(=O)c3ccccc3)c2n1	none
O=C(NCc1ccc2c(c1)OCO2)c1cc2ncc(Br)cn2n1	none
CCCC(c1nnnn1Cc1cccs1)N1CCN(c2nc3ccccc3s2)CC1 (stereo not given)	PTK2B oligo ant -3.49
COc1ccc(NC(=O)c2oc3ccccc3c2NC(=O)c2ccco2)c(OC)c1	none
CCN(CC)C(=O)Nc1c(C)n(C)n(-c2ccccc2)c1=O	PLK1 kinase inh 54.7
Cc1[nH]nc2c1C1(CCN(C(=O)c3ccccc3)CC1)C(C#N)=C(N)O2	none
CCOC(=O)c1ccc(NC(=O)CSc2nc(NC(=O)c3ccccc3)c3c(C)c(C)oc3n2)cc1	PTPN22 inh 2 25.3
N=c1c(-c2nc3ccccc3[nH]2)cc(C(=O)c2cccs2)nn1-c1ccc(Cl)cc1	none (no result: PTK2B oligo ant)
O=C(CCCn1c(=O)[nH]c2ccsc2c1=O)NCc1cccs1	none
CCc1ccccc1N(CC)C(=O)CCc1nc(-c2ccc(C)cc2)no1	PTK2B oligo ant -3.02
CC12CNCC(C)(CN(C(c3ccccc3)c3ccccc3)C1)C2	none
O=C(CC1C(=O)NCCN1C(=O)Nc1ccccc1)Nc1cccc(C(F)(F)F)c1 (stereo not given)	PTK2B oligo ant -3.17
Cc1cccc(NS(=O)(=O)c2ccc(C)c(C(=O)OCC(=O)Nc3cc(C)on3)c2)c1	PTK2B oligo ant -3.83
CCN(CC)CCCn1c(C)cc2c(c1=O)C(c1cc(OC)c(OC)cc1OC)C(C#N)=C(N)O2 (stereo not given)	none
O=C(COC(=O)c1n[nH]c2ccccc12)NC(=O)NC12CC3CC(CC(C3)C1)C2	none
O=c1oc(-c2ccc(Br)o2)nc2ccccc12	none
CCOc1cc(C2C(C(=O)OC)=C(C)N=C3SC(C)C(=O)N32)ccc1OC(C)=O (stereo not given)	none
Cn1ccs/c1=N\S(=O)(=O)c1ccc(F)cc1	none
COc1ccc2cc3cc(C(=O)NCCN4CCN(c5ccccc5F)CC4)oc3nc2c1	PTK2B oligo ant -3.13
Cn1c2ccc(Cl)cc2c2nc3ccccc3nc21	PLK1 kinase inh 66.8 (no result: PTPN22 act, PTK2B oligo ant, PTPN22 inh 2)
Cc1[nH]nc(-c2ccc(O)c(C)c2O)c1Oc1ccccc1	PTK2B oligo ant -3.37
COc1cc(/C=C2/CCC/C(=C\c3cc(O)c(OC)c(Cl)c3)C2=O)cc(Cl)c1O	PTK2B oligo ant -4.17
Fc1ccc2[nH]c3c(N4CCN(c5ccccc5)CC4)ncnc3c2c1	PTK2B oligo ant -3.37 (no result: PLK1 kinase inh, PTPN22 act, Plk1 PBD FP, PTPN22 inh 2)
Cc1ccc(CN2CCNC(=O)C2CC(=O)O)cc1 (stereo not given)	PLK1 kinase inh 60.9 (no result: PTPN22 act, PTK2B oligo ant, PTPN22 inh 2)
CCn1cc(C(=O)N2CCCCC2)c(=O)c2cc(S(=O)(=O)N3CCC(C)CC3)ccc21	PLK1 kinase inh 50.1
O=C(OCCN1C(=O)c2ccccc2C1=O)C1CCN(S(=O)(=O)c2cccs2)CC1	none
Cc1nc(NC(=O)CC(C)C)sc1-c1csc(Nc2ccc(Cl)cc2Cl)n1	none (no result: PTK2B oligo ant)
Nc1c(C(=O)NCc2ccco2)c2nc3ccccc3nc2n1CCc1ccccc1F	PTPN22 inh 2 25
CC(=O)Oc1ccc2ccccc2c1C(NC(=O)Cc1ccccc1)c1ccc(Cl)cc1 (stereo not given)	PTK2B oligo ant -4
CCOc1ccc(-c2n[nH]c(C)c2Oc2ccc(OC)cc2)c(O)c1	PTK2B oligo ant -3.09
CCCCCc1cc(O)c2c(C)cc(=O)oc2c1	none
Cc1ccc2cc(CCNC(=O)c3ccc4c(c3)OCO4)c(=O)[nH]c2c1C	none (no result: PTK2B oligo ant)
Cc1ccc(C(=O)Nc2cccc(C(=O)O)c2)cc1	none (no result: PTK2B oligo ant)
O=c1c2cn[nH]c2nc(SCc2ccc3c(c2)OCCO3)n1-c1ccccc1	PTK2B oligo ant -3.7
CCN(CC)CCCn1c(C)cc2c(c1=O)C(c1cccc(Cl)c1)C(C#N)=C(N)O2 (stereo not given)	Plk1 PBD FP 46.5
COc1ccc(Cl)cc1S(=O)(=O)N1CCN=C1C	PLK1 kinase inh 64 (no result: PTPN22 act, PTK2B oligo ant, PTPN22 inh 2)
N#Cc1nc(COc2ccccc2F)oc1NCCc1ccccc1	none
Cc1nc2sc(C(c3ccco3)N3CCc4ccccc4C3)c(O)n2n1 (stereo not given)	none
N=c1n(CCN2CCCCC2)c2ccccc2n1CC(O)c1cccc(Br)c1 (stereo not given)	none
CN1CCc2nc(SCC(=O)Nc3ccc(OC(F)(F)F)cc3)c(C#N)c(-c3cccs3)c2C1	none (no result: PLK1 kinase inh, PTPN22 act, Plk1 PBD FP, PTPN22 inh 2)
